From PubChem BioAssay AID1159580 (chemical genetic matrix, 2015)
In all, about 5,500 compounds went through this assay and about 2,000 (36%) were called active. About 18% were inconclusive and are not listed. Rule as the data show it: active = normalized growth mostly below about 0.91 (no sharp cut-off); inconclusive = no clear call, values can overlap the other calls; inactive = mostly above about 0.92. The list shows a part of the results.

Test: chemical genetic growth profiling, strain panel (AID 1159580);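 also: tested at 20 µM; growth read once vehicle control cultures reached saturation at 30 °C; 1 = growth at the plate median or of vehicle wells; lower values mean less growth of the strain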
Conditions: S. cerevisiae deletion strains, growth OD

Measured: normalized growth

C#CCOC(=O)C1=CCCN(C)C1
inactive: locus YAL013W, strain DEP1, stronger effect = lower value 1.01 | locus YAL040C, strain CLN3, stronger effect = lower value 1.02 | locus YDR363W, strain ESC2, stronger effect = lower value 0.986 | locus YER002W, strain NOP16, stronger effect = lower value 1.03 | locus YGR078C, strain PAC10, stronger effect = lower value 1.01 | locus YGR229C, strain SMI1, stronger effect = lower value 1.01 | locus YMR263W, strain SAP30, stronger effect = lower value 1 | locus YMR307W, strain GAS1, stronger effect = lower value 0.959 | locus YNL153C, strain GIM3, stronger effect = lower value 1.03 | locus YNL175C, strain NOP13, stronger effect = lower value 1.01 | locus YNL197C, strain WHI3, stronger effect = lower value 0.99 | locus YNL224C, strain SQS1, stronger effect = lower value 0.998 | locus YNL322C, strain KRE1, stronger effect = lower value 1 | locus YOR083W, strain WHI5 (second series), stronger effect = lower value 1

CC(C)(N)Cc1ccccc1
inactive: locus YHR030C, strain SLT2, stronger effect = lower value 1.02 | locus YHR079C, strain IRE1, stronger effect = lower value 1.02 | locus YJL095W, strain BCK1, stronger effect = lower value 1 | locus YJR066W, strain TOR1, stronger effect = lower value 0.947 | locus YLR113W, strain HOG1, stronger effect = lower value 0.965 | locus YNL183C, strain NPR1, stronger effect = lower value 0.937 | locus YOR231W, strain MKK1, stronger effect = lower value 1.01 | locus YPL256C, strain CLN2, stronger effect = lower value 1.03
